Source: ChEMBL document CHEMBL4513149, “CO-ADD screening of MMV (CH) - MMV compounds” (2021)
Entries with a potency or affinity are not part of this list.

Columns and labels:
Klebsiella pneumoniae = conditions: Concentration 20 uM; ASSAY_TEST Inhibition of Bacterial Growth; detection method Absorption (OD600); MEDIA CAMHB; plate type 384well; NBS; CORNING #3640; time 18 hr
Candida albicans = conditions: 20 µM
Cryptococcus neoformans = conditions: Concentration 20 uM; ASSAY_TEST Inhibition of Fungal Growth; detection method Resazurin; Absorption (OD600-OD570); plate type 384well; NBS; CORNING #3640

SMILES	Inhibition (Klebsiella pneumoniae) [%]	Inhibition (Candida albicans) [%]	Inhibition (Cryptococcus neoformans) [%]
CCCc1ccc(S(=O)(=O)Nc2ccc(CN3CCN(CC4CC4)CC3)cc2)cc1	16.66	4.6	-0.39
N#CCN(CCCCN1CCN(c2ccc(F)cc2)CC1)C(=O)OCc1ccccc1	11.82	2.42	-5.61
COc1ccc(-c2cnc3cnc(-c4cccc(OC(C)C)c4)cn23)cc1	4.82	11.6	-13.72
O=C(NCc1ccco1)N1CCN(Cc2ccc(Cl)s2)CC1	5.01	2.08	-2.89
O=C(Nc1nc(-c2ccccn2)cs1)C1CC1c1ccccc1F (stereo unspecified)	21.19	5.33	-9.59
COc1ccc(N(CCc2cccc(C)n2)C(C)=O)cc1	13.85	2.97	-4.26
Cc1nn(C(=O)Nc2cccc(C(F)(F)F)c2)c(C)c1Sc1ncccn1	9.64	2.23	-2.75
CCOc1ccc(-c2nc(NC(=O)CS(=O)(=O)c3ccccc3)sc2C)cc1	8.83	3.16	-9.26
c1ccc(-c2cc(N3CCCCC3)c3ccccc3n2)nc1	14.97	-0.2	-6.72
O=C(Nc1nnc(S)s1)c1cc(Br)ccc1Cl	6.18	4.73	-3.6
Nc1ncc(Br)cc1-c1nc2cc(Cl)cnc2[nH]1	20.39	9.81	7.04
Cc1ccc2nc(C)c(-c3ccn(Cc4ccccc4)n3)n2c1	14.88	3.75	-8.36
CC1CS(=O)(=O)CCN1/N=C/c1ccc([N+](=O)[O-])o1 (stereo unspecified) [NIFURTIMOX]	15.43	4.12	5.99
CCC(Sc1nc2ccccc2o1)C(=O)Nc1nccs1 (stereo unspecified)	14.47	9.07	-15.51
CC(C)(C)n1nc(Cc2cccc3ccccc23)c2c(N)ncnc21	2.54	3.16	-9.17
COc1cccc(OCC(=O)c2ccc(Br)cc2)c1	-4.37	4.44	-12.88

SMILES	Inhibition (Klebsiella pneumoniae) [%]	Inhibition (Candida albicans) [%]	Inhibition (Cryptococcus neoformans) [%]
CC(C)c1ncc(-c2ccncc2)c([C@H]2CC[C@H](CNC(=O)c3cccnc3)CC2)n1	18.24	1.5	-3.68
Brc1c(-c2ccc3c(c2)OCO3)nc2ncccn12	12.72	3.56	-13.08
CCOC(=O)c1c(NC(=O)c2c(F)c(F)c(F)c(F)c2F)sc(C(N)=O)c1C	11.9	5.2	-6.59
COc1ccc(Cl)cc1NC(=O)CN(C)C(=O)c1cnn(-c2ccccc2)n1	9.17	6.95	-5.87
CCC(Sc1nc2ccccc2o1)C(=O)Nc1nnc(C)s1 (stereo unspecified)	-2.47	4.83	-9.17
COc1cc(C2=NCCN2)ccc1-c1cn(-c2cccc(C3=NCCN3)c2)nn1	15.15	2.69	3.58
O=C(NCCc1ccn(-c2ccccc2)n1)C1CCCCC1	6.33	3.92	-9.22
O=C(NC1=NCCS1)c1sc2cc(F)ccc2c1Cl	1.67	8.69	-16.39
CS(=O)(=O)c1ccc(C(=O)N(CC2CCCO2)c2nc3ccccc3s2)cc1[N+](=O)[O-] (stereo unspecified)	7.4	3.23	-10.33
CC(C)n1nc(-c2cc3c(Cl)cccc3[nH]2)c2c(N)ncnc21	6.59	5.11	-4.09
Cc1ccc(S(=O)(=O)n2cc(-c3ccnc(N)c3)c3cc(Br)cnc32)cc1	7.11	37.1	-2.21
O=C(Nc1ccc(F)c(-c2nc3cc(-c4ccccc4)cnc3[nH]2)c1)N1CCCC1	7.38	49.9	-3.95
COc1ccc(Cn2cnc3c(-c4ccco4)nc(Cl)nc32)cc1	18.21	6.94	-6.4
Cc1ccc2oc(-c3cc(NC(=O)Cc4ccccc4)ccc3Cl)nc2c1	6.29	14.6	-8.89
Cc1nn(C)cc1C(C)Nc1nncc(-c2ccc(C(F)(F)F)cc2)n1 (stereo unspecified)	3.18	3.9	-5.79
CN(C)CCNC(=O)N1CCCN(c2ncnc3cc(-c4ccccc4)sc23)CC1	15.92	2.85	-8.19
